Reference: ChEMBL document CHEMBL4296182, “CO-ADD screening of NIH NCI Diversity Set V”
For part of these data: Results with a measured potency or affinity are listed apart.

Assays:
[1] = tested on: Staphylococcus aureus; assay: Antibacterial activity against Staphylococcus aureus MRSA ATCC 43300 (CO-ADD:GP_020); MIC in CAMBH media using NBS plates, by Resazurin F(560/590); format: functional; settings: Concentration 20 uM, ASSAY_TEST Inhibition of Bacterial Growth, detection method Resazurin, Fluorescence (ex560/em590), MEDIA CAMHB, plate type 384well, CORNING #3640, time 18 hr
[2] = tested on: Acinetobacter baumannii; assay: Antibacterial activity against Acinetobacter baumannii ATCC 19606 (CO-ADD:GN_034); MIC in CAMBH media using NBS plates, by Resazurin F(560/590); format: functional; settings: Concentration 20 uM, ASSAY_TEST Inhibition of Bacterial Growth, detection method Resazurin, Fluorescence (ex560/em590), MEDIA CAMHB, plate type 384well, CORNING #3640, time 18 hr
[3] = tested on: Escherichia coli; assay: Antibacterial activity against Escherichia coli ATCC 25922 (CO-ADD:GN_001); MIC in CAMBH media using NBS plates, by Resazurin F(560/590); format: functional; settings: Concentration 20 uM, ASSAY_TEST Inhibition of Bacterial Growth, detection method Resazurin, Fluorescence (ex560/em590), MEDIA CAMHB, plate type 384well, CORNING #3640, time 18 hr
[4] = tested on: Klebsiella pneumoniae; settings: Concentration 20 uM; ASSAY_TEST Inhibition of Bacterial Growth; detection method Absorption (OD600); MEDIA CAMHB; plate type 384well; NBS; CORNING #3640; time 18 hr
[5] = tested on: Candida albicans; settings: 20 µM
[6] = tested on: Cryptococcus neoformans; settings: Concentration 20 uM; ASSAY_TEST Inhibition of Fungal Growth; detection method Resazurin; Absorption (OD600-OD570); plate type 384well; NBS; CORNING #3640

## Cn1c(=O)c2nc(COc3ccc(C(C)(C)C)cc3)[nH]c2n(C)c1=O
[1]
  Inhibition: -1.06%
[2]
  Inhibition: -14.84%
[3]
  Inhibition: 1.91%
[4]
  Inhibition: 9.47%
[5]
  Inhibition: 3.68%
[6]
  Inhibition: -17.46%

## c1cc2c3c(cccc3c1)NC1(CCC3(CC1)Nc1cccc4cccc(c14)N3)N2
[1]
  Inhibition: 1.15%
[2]
  Inhibition: 7%
[3]
  Inhibition: 12.93%
[4]
  Inhibition: 19.89%
[5]
  Inhibition: 2.38%
[6]
  Inhibition: -5.58%

## Nc1ccc(S(=O)(=O)NCC2CCCCO2)cc1 (centres undefined)
[1]
  Inhibition: 11.97%
[2]
  Inhibition: 6.11%
[3]
  Inhibition: 1.65%
[4]
  Inhibition: 16.22%
[5]
  Inhibition: 0.19%
[6]
  Inhibition: -11.32%

## CSC(=NS(=O)(=O)c1ccccc1)NNC(=O)c1c(-c2c(Cl)cccc2Cl)noc1C
[1]
  Inhibition: 2.63%
[2]
  Inhibition: 2.35%
[3]
  Inhibition: -1.44%
[4]
  Inhibition: 10.18%
[5]
  Inhibition: 6.77%
[6]
  Inhibition: -2.9%

## COc1cc(NC(=O)c2cc3ccccc3cc2O)c(OC)cc1Cl
[1]
  Inhibition: 15.9%
[2]
  Inhibition: 4.67%
[3]
  Inhibition: -1.76%
[4]
  Inhibition: 8.39%
[5]
  Inhibition: 2.82%
[6]
  Inhibition: -1.31%

## OCC1(CO)COC2(CCCC2)N1
[1]
  Inhibition: 5.01%
[2]
  Inhibition: 0.7%
[3]
  Inhibition: 4.05%
[4]
  Inhibition: 19.67%
[5]
  Inhibition: -1.93%
[6]
  Inhibition: -8.24%

## Cc1nnc2nc(-c3ccccc3)nc(-c3ccccc3)n12
[1]
  Inhibition: -12.94%
[2]
  Inhibition: 8.22%
[3]
  Inhibition: 2.26%
[4]
  Inhibition: 4.14%
[5]
  Inhibition: 4.58%
[6]
  Inhibition: -11.59%

## O=C(/C=C/c1ccc(Cl)s1)c1ccc(Cl)s1
[1]
  Inhibition: 14.77%
[2]
  Inhibition: 5.48%
[3]
  Inhibition: -1.03%
[4]
  Inhibition: 0.02%
[5]
  Inhibition: 4.39%
[6]
  Inhibition: -6.98%

## Nc1ccc2c(c1)nnn2-c1ccccc1
[1]
  Inhibition: 10.19%
[2]
  Inhibition: -3.79%
[3]
  Inhibition: 12.06%
[4]
  Inhibition: -7.86%
[5]
  Inhibition: -4.43%
[6]
  Inhibition: -12.32%

## O=[N+]([O-])c1cccc(/C=C/c2ccccn2)c1
[1]
  Inhibition: 0.18%
[2]
  Inhibition: -2.22%
[3]
  Inhibition: 10.58%
[4]
  Inhibition: 8.63%
[5]
  Inhibition: 0.08%
[6]
  Inhibition: -13.12%

## Cc1cccn2c(S)nnc12
[1]
  Inhibition: 10.19%
[2]
  Inhibition: -5.53%
[3]
  Inhibition: 13.03%
[4]
  Inhibition: 17.76%
[5]
  Inhibition: 5.89%
[6]
  Inhibition: -6.48%

## Nc1ccccc1SC1CC(=O)N(c2ccccc2Cl)C1=O (centres undefined)
[1]
  Inhibition: -6.84%
[2]
  Inhibition: 10.38%
[3]
  Inhibition: -12.68%
[4]
  Inhibition: 6.14%
[5]
  Inhibition: 15%
[6]
  Inhibition: -0.17%

## COC(=NC(C)C)NC(C)C
[1]
  Inhibition: 0.33%
[2]
  Inhibition: -8.49%
[3]
  Inhibition: 15.21%
[4]
  Inhibition: 8%
[5]
  Inhibition: 1.22%
[6]
  Inhibition: -13.2%

## Nc1nnc(-c2cccnc2)s1
[1]
  Inhibition: -3.99%
[2]
  Inhibition: -10.83%
[3]
  Inhibition: 3.28%
[4]
  Inhibition: -1.35%
[5]
  Inhibition: 0.77%
[6]
  Inhibition: -10.94%

## COC(=O)[C@H]1[C@H]2C[C@@H]3c4[nH]c5cc(OC)ccc5c4CCN3C[C@H]2C[C@@H](OC(=O)CC(C)=O)[C@@H]1OC
[1]
  Inhibition: 16.88%
[2]
  Inhibition: -0.32%
[3]
  Inhibition: 11.28%
[4]
  Inhibition: 5.93%
[5]
  Inhibition: -0.86%
[6]
  Inhibition: -1.53%

## CC1=CC(=O)C(/C(C)=N/c2ccccc2Cl)C(=O)O1 (centres undefined)
[1]
  Inhibition: 7.59%
[2]
  Inhibition: 14.34%
[3]
  Inhibition: -12.7%
[4]
  Inhibition: 12.66%
[5]
  Inhibition: 20.8%
[6]
  Inhibition: 0.4%

## Cc1nn(-c2ccccc2)c2c1C(c1ccc([N+](=O)[O-])cc1)C(C#N)=C(N)O2 (centres undefined)
[1]
  Inhibition: 11.47%
[2]
  Inhibition: 2.7%
[3]
  Inhibition: 1.25%
[4]
  Inhibition: 12.44%
[5]
  Inhibition: -1.55%
[6]
  Inhibition: -5.09%

## Cc1ccc(NC(=O)Nc2nc3ccccc3s2)cc1NC(=O)Nc1nc2ccccc2s1
[1]
  Inhibition: -1.63%
[2]
  Inhibition: -10.02%
[3]
  Inhibition: 17.87%
[4]
  Inhibition: 8.92%
[5]
  Inhibition: -2.38%
[6]
  Inhibition: -1.68%

## CCCCN1CCN=C1S
[1]
  Inhibition: 9.78%
[2]
  Inhibition: -11.78%
[3]
  Inhibition: 10.98%
[4]
  Inhibition: 14.43%
[5]
  Inhibition: -2.77%
[6]
  Inhibition: -2.57%

## CCCCOc1ccc(OC(=O)Nc2cc(Cl)ccc2OC)cc1
[1]
  Inhibition: 13.88%
[2]
  Inhibition: 6.78%
[3]
  Inhibition: 2.93%
[4]
  Inhibition: 11.91%
[5]
  Inhibition: 0.59%
[6]
  Inhibition: -2.51%

## O=C(c1cccnc1)c1cc(-c2ccccn2)c(=O)n2ccccc12
[1]
  Inhibition: 15.83%
[2]
  Inhibition: 5.57%
[3]
  Inhibition: 12.26%
[4]
  Inhibition: 7.21%
[5]
  Inhibition: 0.65%
[6]
  Inhibition: -7.13%

## Nc1nc(Cl)cc(Nc2ccccc2Cl)n1
[1]
  Inhibition: 12.37%
[2]
  Inhibition: 13.94%
[3]
  Inhibition: -7.98%
[4]
  Inhibition: 12.81%
[5]
  Inhibition: 7.79%
[6]
  Inhibition: 1.11%

## CC1=C(O)C(=O)C(c2c(C)cc(C)c(Br)c2C)=C(O)C1=O
[1]
  Inhibition: 15.91%
[2]
  Inhibition: 1.25%
[3]
  Inhibition: 4.64%
[4]
  Inhibition: 20.53%
[5]
  Inhibition: 19.7%
[6]
  Inhibition: -3.3%

## Cc1nc2ccccc2nc1NS(=O)(=O)c1ccc(N)cc1
[1]
  Inhibition: -35.57%
[2]
  Inhibition: -9.78%
[3]
  Inhibition: -4.56%
[4]
  Inhibition: 7.2%
[5]
  Inhibition: 4.92%
[6]
  Inhibition: -5.27%
